Several values for one entry are separate records, joined by “and”; a condition that tells them apart may be missing. Identical values can stand only once. Records with an inconclusive call do not appear. Some structures have more than one record in an assay (separate samples or runs), and their calls can disagree. Activity calls are given as the source filed them. Calls follow the shape of the dose curve; as a rule, active = well fitted curve in the direction sought with a large enough effect; inconclusive = small, poorly fitted or top-dose-only effect, or another doubt; inactive = no such curve, though single readings can be large; an effect the other way counts as inactive or inconclusive.

Chain of Rap guanine nucleotide exchange factor 3 (Homo sapiens) (O95398 whole entry, looked up): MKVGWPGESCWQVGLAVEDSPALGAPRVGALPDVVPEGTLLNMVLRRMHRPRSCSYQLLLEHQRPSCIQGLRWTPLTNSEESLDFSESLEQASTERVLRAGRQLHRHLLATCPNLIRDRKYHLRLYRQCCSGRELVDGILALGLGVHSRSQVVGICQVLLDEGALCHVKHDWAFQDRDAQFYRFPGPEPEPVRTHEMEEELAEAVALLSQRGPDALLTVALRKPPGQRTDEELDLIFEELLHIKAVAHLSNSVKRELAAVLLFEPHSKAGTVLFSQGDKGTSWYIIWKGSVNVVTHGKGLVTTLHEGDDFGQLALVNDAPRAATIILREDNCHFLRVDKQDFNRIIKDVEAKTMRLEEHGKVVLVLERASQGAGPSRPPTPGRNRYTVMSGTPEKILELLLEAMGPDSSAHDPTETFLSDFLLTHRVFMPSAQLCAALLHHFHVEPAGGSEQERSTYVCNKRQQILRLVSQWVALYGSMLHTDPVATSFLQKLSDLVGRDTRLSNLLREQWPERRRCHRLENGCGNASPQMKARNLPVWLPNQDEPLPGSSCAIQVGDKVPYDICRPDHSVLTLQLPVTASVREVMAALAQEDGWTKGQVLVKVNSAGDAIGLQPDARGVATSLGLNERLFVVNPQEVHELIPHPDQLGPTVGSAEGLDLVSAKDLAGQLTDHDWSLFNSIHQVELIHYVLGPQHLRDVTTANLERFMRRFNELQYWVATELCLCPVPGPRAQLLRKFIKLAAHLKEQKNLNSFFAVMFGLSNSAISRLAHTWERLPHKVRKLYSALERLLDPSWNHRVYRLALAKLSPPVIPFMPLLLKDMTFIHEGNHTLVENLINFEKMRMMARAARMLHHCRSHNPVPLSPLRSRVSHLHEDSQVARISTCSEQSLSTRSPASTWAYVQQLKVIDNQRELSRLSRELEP

Tested on in the first test: not listed separately
Nature of the test: Primary qHTS for inhibitors of nuclear receptor binding SET domain protein 2 (NSD2) in an RCH-ACV wild type WT cells (2C) (AID 1645877). Also: nearly all actives have a fitted effect of over 70% in size. Also: potency is read from the fitted curve at half-maximal effect. As to activity change, negative = cell killing: % is scaled to controls: 0 for no effect and ±100 for the full control effect. As to conditions: RCH-ACV (leukaemia line) NSD2 WT (2C) viability, CellTiter-Glo, 72 h; series mostly up to 44.9 µM; activity change, negative = cell killing: at the top concentration. (Quantitative high-throughput screening tests each substance at several concentrations.)
Consider `Cc1ccccc1C(OCCN(C)C)c1ccccc1` (stereo not drawn), for which the “activity change, negative = cell killing” value is 0.504% (inactive). `CNCc1ccc(-c2[nH]c3cc(F)cc4c3c2CCNC4=O)cc1`: the Potency was 7.28 µM (active) and 7.42 µM (active). Still for that read-out and setting: under `O=C(c1cc(Cc2n[nH]c(=O)c3ccccc23)ccc1F)N1CCN(C(=O)C2CC2)CC1` stands 3.72 µM (active).

With `CC(C)(Sc1ccc(CCN(CCCCC2CCCCC2)C(=O)NC2CCCCC2)cc1)C(=O)O`, the “outcome” value is “inactive”.

Regarding `COc1cc2c(cc1OC)CN(CCc1ccc(NC(=O)c3cccc4c(=O)c5cccc(OC)c5[nH]c34)cc1)CC2`, the “activity change, negative = cell killing” value was -22.5% (inactive).

For the compound `O=C1CCC(N2C(=O)c3ccccc3C2=O)C(=O)N1` (stereo not drawn), the Potency result is “inactive”. `c1ccc([C@H]2CN3CCSC3=N2)cc1`: the “activity change, negative = cell killing” value was 7.04% (inactive).

`CC(=O)Oc1ccccc1C(=O)O`: the Potency entry is “inactive”.

Regarding `Cc1cnc(Nc2ccc(OCCN3CCCC3)cc2)nc1Nc1cccc(S(=O)(=O)NC(C)(C)C)c1`, the Potency is 1.83 µM (active) and 1.86 µM (active).

For `Cn1cnc2c(F)c(Nc3ccc(Br)cc3Cl)c(C(=O)NOCCO)cc21`, the “activity change, negative = cell killing” value is -29.6% (inactive). Consider `Cc1cnc(NC(=O)C2=C(O)c3ccccc3S(=O)(=O)N2C)s1`, for which the Potency result is “inactive”. Take `CCN(CC)CCCC(C)Nc1ccnc2cc(Cl)ccc12` (stereo not drawn): the Potency result was “inactive”. Turning to `NC[C@H](O)c1ccc(O)c(O)c1`, the “activity change, negative = cell killing” value is -9.32% (inactive).

`CCCCCCCc1ccc(CCc2cccc(O)c2C(=O)O)cc1`: the “activity change, negative = cell killing” value is -13.5% (inactive). As for `Cc1[nH]c(=O)c(C#N)cc1-c1ccc2nccn2c1`, the “activity change, negative = cell killing” value is -3.48% (inactive).

For the compound `CCCC(CCC)C(=O)O`, the Potency result is “inactive”.

In the case of `Nc1nc2c(ncn2COCCO)c(=O)[nH]1`, the Potency result was “inactive”. Still for that read-out and setting: next, `CCCS(=O)(=O)Nc1ccc(F)c(C(=O)c2c[nH]c3ncc(-c4ccc(Cl)cc4)cc23)c1F`: 16.4 µM (active) and inactive; `NC(=O)c1ccc(I)c([N+](=O)[O-])c1`: 16.6 µM (active); `Nc1nc2[nH]cc(CCc3ccc(C(=O)N[C@@H](CCC(=O)O)C(=O)O)cc3)c2c(=O)[nH]1`: 0.296 µM (active). Take `CNC(=O)c1ccc(N2C(=S)N(c3ccc(C#N)c(C(F)(F)F)c3)C(=O)C2(C)C)cc1F`: the “activity change, negative = cell killing” value is -9.73% (inactive). With `Nc1nc2ccc(OC(F)(F)F)cc2s1`, the Potency is 20.9 µM (active). For the compound `CCCc1nc2c(C)cc(-c3nc4ccccc4n3C)cc2n1Cc1ccc(-c2ccccc2C(=O)O)cc1`, the Potency result was “inactive”. Take `Oc1ccc(C2CNCCc3c2cc(O)c(O)c3Cl)cc1` (stereo not drawn): the “activity change, negative = cell killing” value is -16.8% (inactive). Turning to `CN1CCN(CCCN2c3ccccc3Sc3ccc(C(F)(F)F)cc32)CC1`, the Potency was 23.7 µM (active) and 16.6 µM (active). Same read-out and setting: next, `COc1cc(Nc2ncc3c(n2)-c2ccc(Cl)cc2C(c2c(F)cccc2OC)=NC3)ccc1C(=O)O`: 91.6 nM (active) and 29 nM (active) and 37.2 nM (active). On the same count and under the same terms, next, `CS(=O)(=O)c1cccc(CNc2nc(Nc3ccc4c(c3)CCC(=O)N4)ncc2C(F)(F)F)c1`: 3.32 µM (active).

A further test has as its target Rap guanine nucleotide exchange factor 3 (Homo sapiens) (UniProt O95398). The test can be described thus: Confirmatory qHTS for antagonist of cAMP-regulated guanine nucleotide exchange factor 3 (EPAC1) (AID 1645880). Also: nearly all actives have a fitted effect of over 55% in size. Also: potency is read from the fitted curve at half-maximal effect.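 As to activity, negative = inhibition: plate controls were DMSO only for no effect and full effect of the ATA control for full effect.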 As to conditions: EPAC1 Rap1B-BODIPY-GDP exchange, fluorescence; series mostly up to 115 µM; activity, negative = inhibition: at the top concentration. Put shortly:
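Nucleotide exchange uses 100 nM EPAC1, 250 nM RAP1B-BODIPY-GDP and 50 uM GDP, with compounds in a concentration-titration series. After 5 min at room temperature, fluorescence (480 nm ex/540 nm em) is read every 5 min for 30 min. Data are normalized to control ATA and DMSO.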
Consider `CC(C)(Sc1ccc(CCN(CCCCC2CCCCC2)C(=O)NC2CCCCC2)cc1)C(=O)O`, for which the Potency was 28 µM (active) and 42.6 µM (active). As to `Nc1nc2ccc(OC(F)(F)F)cc2s1`, the “activity, negative = inhibition” value is -18.9% (inactive). Consider `CCOC(=O)N1CCC(=C2c3ccc(Cl)cc3CCc3cccnc32)CC1`, for which the “activity, negative = inhibition” value is -12.1% (inactive).

Another test shares this target. The test can be described thus: Confirmatory qHTS for agonist of cAMP-regulated guanine nucleotide exchange factor 3 (EPAC1) (AID 1645881).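 Also: EPAC1 catalysed release of BODIPY-GDP from Rap1B seen as fluorescence loss; nearly all actives have a fitted effect of over 75% in size.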 As to conditions: EPAC1 Rap1B BODIPY-GDP exchange fluorescence, 100% = cAMP control response; series mostly up to 154 µM; activation: at the top concentration.
In the case of `CC(C)(Sc1ccc(CCN(CCCCC2CCCCC2)C(=O)NC2CCCCC2)cc1)C(=O)O`, the outcome is “inactive”. Take `Nc1nc2ccc(OC(F)(F)F)cc2s1`: the “activation” value was -9.92% (inactive). The same measure, in the same setting: next, `CCOC(=O)N1CCC(=C2c3ccc(Cl)cc3CCc3cccnc32)CC1`: 11.9% (inactive). `CN1CCN(CCCN2c3ccccc3Sc3ccc(C(F)(F)F)cc32)CC1`: the outcome was “inactive”.

The next test deals with Rap guanine nucleotide exchange factor 4 (Homo sapiens) (UniProt Q8WZA2). The test can be described thus: Confirmatory qHTS for agonist of cAMP-regulated guanine nucleotide exchange factor 4 (EPAC2) (AID 1645884).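 Also: nucleotide exchange releases bodipy-GDP from Rap1 and this lowers its fluorescence; % is scaled to controls: 0 for no effect and ±100 for the full control effect; nearly all actives have a fitted effect of over 65% in size.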 As to conditions: EPAC2 GEF activity, Rap1B-BODIPY-GDP fluorescence, percent relative to cAMP agonist control; series mostly up to 154 µM; activation: at the top concentration.
Chain of Rap guanine nucleotide exchange factor 4 (Homo sapiens) (Q8WZA2 whole entry, looked up): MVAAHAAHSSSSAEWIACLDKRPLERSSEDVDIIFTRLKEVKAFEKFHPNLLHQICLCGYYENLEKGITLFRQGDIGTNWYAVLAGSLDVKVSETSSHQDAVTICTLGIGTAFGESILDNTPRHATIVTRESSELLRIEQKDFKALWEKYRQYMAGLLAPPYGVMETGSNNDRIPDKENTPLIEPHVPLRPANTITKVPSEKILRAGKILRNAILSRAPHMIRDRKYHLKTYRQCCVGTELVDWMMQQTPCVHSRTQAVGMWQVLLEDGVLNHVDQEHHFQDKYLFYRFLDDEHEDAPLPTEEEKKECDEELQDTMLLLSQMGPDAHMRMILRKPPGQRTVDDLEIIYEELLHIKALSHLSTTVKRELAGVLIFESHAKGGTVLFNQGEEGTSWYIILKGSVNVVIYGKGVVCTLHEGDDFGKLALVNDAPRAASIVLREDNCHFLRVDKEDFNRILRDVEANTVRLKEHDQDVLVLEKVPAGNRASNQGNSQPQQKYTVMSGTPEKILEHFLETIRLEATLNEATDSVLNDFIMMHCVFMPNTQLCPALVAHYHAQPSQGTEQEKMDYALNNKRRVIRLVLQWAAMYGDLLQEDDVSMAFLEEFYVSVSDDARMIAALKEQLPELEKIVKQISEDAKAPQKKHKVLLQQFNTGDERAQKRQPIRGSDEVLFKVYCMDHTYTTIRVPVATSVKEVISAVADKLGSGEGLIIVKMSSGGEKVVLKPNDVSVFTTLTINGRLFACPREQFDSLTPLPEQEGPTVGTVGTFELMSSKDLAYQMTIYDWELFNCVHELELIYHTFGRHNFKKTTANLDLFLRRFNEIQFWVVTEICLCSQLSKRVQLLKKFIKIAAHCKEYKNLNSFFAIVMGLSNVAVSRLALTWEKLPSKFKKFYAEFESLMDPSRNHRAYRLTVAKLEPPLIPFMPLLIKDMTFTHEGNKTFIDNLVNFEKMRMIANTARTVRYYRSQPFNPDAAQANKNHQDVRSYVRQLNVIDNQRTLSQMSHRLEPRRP
Regarding `CC(C)(Sc1ccc(CCN(CCCCC2CCCCC2)C(=O)NC2CCCCC2)cc1)C(=O)O`, the outcome was “inactive”. Turning to `Nc1nc2ccc(OC(F)(F)F)cc2s1`, the “activation” value was 3.46% (inactive). Still for that read-out and setting: under `CN1CCN(CCCN2c3ccccc3Sc3ccc(C(F)(F)F)cc32)CC1` stands -18% (inactive).

For a further test, the target named is Catechol O-methyltransferase (Homo sapiens) (UniProt P21964). The test can be described thus: Confirmatory Screen for Target Class Profiling of Small Molecule Inhibitors of Methyltransferases (AID 1745852). The following applies: MTase-Glo luminescence, SAH detection, recombinant enzyme; measured here: COMT max response; stronger effect = lower value.
Chain of Catechol O-methyltransferase (Homo sapiens) (P21964 whole entry, looked up): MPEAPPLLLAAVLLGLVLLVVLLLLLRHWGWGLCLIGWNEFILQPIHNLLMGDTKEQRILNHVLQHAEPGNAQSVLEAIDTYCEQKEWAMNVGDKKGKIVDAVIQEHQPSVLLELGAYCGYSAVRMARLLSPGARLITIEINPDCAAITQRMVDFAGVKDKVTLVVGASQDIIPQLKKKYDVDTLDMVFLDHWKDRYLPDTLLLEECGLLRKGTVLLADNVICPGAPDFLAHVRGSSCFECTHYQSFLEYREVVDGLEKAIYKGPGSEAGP
Take `Cc1ccccc1C(OCCN(C)C)c1ccccc1` (stereo not drawn): the activity was -2.48%. The same measure, in the same setting: under `CNCc1ccc(-c2[nH]c3cc(F)cc4c3c2CCNC4=O)cc1` stands -6.4%. Regarding `CC(C)(Sc1ccc(CCN(CCCCC2CCCCC2)C(=O)NC2CCCCC2)cc1)C(=O)O`, the activity was -3.21%.

As to `COc1cc2c(cc1OC)CN(CCc1ccc(NC(=O)c3cccc4c(=O)c5cccc(OC)c5[nH]c34)cc1)CC2`, the activity was -13%. Same read-out and setting: under `Cc1cnc(Nc2ccc(OCCN3CCCC3)cc2)nc1Nc1cccc(S(=O)(=O)NC(C)(C)C)c1` stands -12.3%; under `CCN(CC)CCCC(C)Nc1ccnc2cc(Cl)ccc12` (stereo not drawn), -0.478%; under `NC[C@H](O)c1ccc(O)c(O)c1`, 45.4%. On the same count and under the same terms, under `CCCCCCCc1ccc(CCc2cccc(O)c2C(=O)O)cc1` stands -2.12%. Turning to `CCc1cncnc1N1CCN(Cc2nc3ccc(C(F)(F)F)cc3[nH]2)CC1`, the activity came out at 1.23%.

Take `Cc1[nH]c(=O)c(C#N)cc1-c1ccc2nccn2c1`: the activity was found to be 4.51%. Same read-out and setting: under `CCCS(=O)(=O)Nc1ccc(F)c(C(=O)c2c[nH]c3ncc(-c4ccc(Cl)cc4)cc23)c1F` stands -8.94%; under `Nc1nccc(-c2ccc3noc(-c4ccc(Cl)cc4)c3c2)n1`, -4.29%; under `OC[C@H](Cc1ccccc1)Nc1nc(Oc2ccc3c(c2)CCC3)nc2c1ncn2Cc1ccc(-c2ccccc2)cc1`, -10.9%. The same measure, in the same setting: under `Oc1ccc(C2CNCCc3c2cc(O)c(O)c3Cl)cc1` (stereo not drawn) stands -77.1%. On the same count and under the same terms, under `COc1cc(Nc2ncc3c(n2)-c2ccc(Cl)cc2C(c2c(F)cccc2OC)=NC3)ccc1C(=O)O` stands 0.763%. With `CS(=O)(=O)c1cccc(CNc2nc(Nc3ccc4c(c3)CCC(=O)N4)ncc2C(F)(F)F)c1`, the activity is -9.69% and -3.27%.

Source of the values: PubChem BioAssay (NCATS).
